The values below come from patent US20210230599, “STEM-LOOP COMPOSITIONS AND METHODS FOR INHIBITING INTERLEUKIN-8” (VITRISA THERAPEUTICS, INC., published 2021).

The assay has as its target Interleukin-8 (IL8, CXCL8), C-terminal His-tagged (Homo sapiens, UniProt P10145 SEQ:1-72). Put plainly: competition; competition TR-FRET; L1 deleted, described as complete loss. The settings on record: tags: C-terminal 6xHis (Sino Biological); ssRNA; 2'-F G, 2'-OMe A/C/U, 5' C6NH2, 3' idT. The method, then:
To better understand the sequence requirements and to confirm the stem structures of members of the Aptamer 3 family as determined from sequence covariation analysis from both the primary and secondary (degenerate) selections, a series of variants which included mutations and deletions to the predicted stems were synthesized and screened (Table 24). Activity of each of these variants were tested using a time resolved competition TR-FRET assay in which the labeled parent Aptamer 3 was competed with increasing concentrations of unlabeled variants for binding to IL8 (FIG. 14). Briefly, 2-fold dilutions of thermally equilibrated aptamers were made in TR-FRET Buffer (50 mM MOPS, pH 7.4, 125 mM NaCl, 5 mM KCl, 50 μM CHAPS, 0.1 mg/mL BSA, 1 mM CaCl₂, and 1 mM MgCl₂). 5 μL of aptamer or control solution was added to 5 μl mix of 10 nM C-terminal His-tagged-IL8, 60 nM ALEXA FLUOR® 647-labeled Aptamer, and 5 nM anti-His-Eu (Perkin Elmer) in a black wall low volume 384 well plate (Greiner). […] The plate was read on a Biotek CYTATION™ 5 plate reader. […]
To confirm the importance of this residue, molecules were made and tested in which either loop L1 was deleted entirely (Aptamer 40) or was mutated to 5′-U-3′(Aptamer 41). In both cases, there was a complete loss of activity (>10-fold) as determined by competition TR-FRET assay (Table 25 and FIG. 15).
Regarding GAUGCGGUAGAUUACGGGUAGAGUGACCGCAUC, the binding signal is > 10 fold worse than Aptamer 3.
